Assay [1] has as its system Tyrosine-protein kinase ABL1 (Homo sapiens), P00519 [T315I]. The following applies: at 1 µM.
Assay [2] concerns Tyrosine-protein kinase ABL1 (Homo sapiens), P00519 [Y253F]. As to conditions: at 0.1 µM.
Assay [3] has the same test system. As to conditions: at 1 µM.
The target of assay [4] is Tyrosine-protein kinase ABL1 (Homo sapiens) (UniProt P00519). As to conditions: at 0.1 µM.
Assay [5] shares this target. The following applies: at 1 µM.
For assay [6], the target named is ALK tyrosine kinase receptor (Homo sapiens) (UniProt Q9UM73). The following applies: at 0.1 µM.
The target is the same in assay [7]. The following applies: at 1 µM.
The target in assay [8] is Tyrosine-protein kinase ABL2 (Homo sapiens) (UniProt P42684). As to conditions: at 0.1 µM.
Assay [9] shares this target. As to conditions: at 1 µM.
Assay [10] concerns the target Tyrosine-protein kinase receptor UFO (Homo sapiens) (UniProt P30530). The following applies: at 0.1 µM.
Assay [11] shares this target. As to conditions: at 1 µM.
The target in assay [12] is Tyrosine-protein kinase Blk (Homo sapiens) (UniProt P51451). As to conditions: at 0.1 µM.
For assay [13] the target is unchanged. The following applies: at 1 µM.
The target in assay [14] is T1, Cytoplasmic tyrosine-protein kinase BMX (Homo sapiens) (UniProt P51813).
T1 sequence (whole entry): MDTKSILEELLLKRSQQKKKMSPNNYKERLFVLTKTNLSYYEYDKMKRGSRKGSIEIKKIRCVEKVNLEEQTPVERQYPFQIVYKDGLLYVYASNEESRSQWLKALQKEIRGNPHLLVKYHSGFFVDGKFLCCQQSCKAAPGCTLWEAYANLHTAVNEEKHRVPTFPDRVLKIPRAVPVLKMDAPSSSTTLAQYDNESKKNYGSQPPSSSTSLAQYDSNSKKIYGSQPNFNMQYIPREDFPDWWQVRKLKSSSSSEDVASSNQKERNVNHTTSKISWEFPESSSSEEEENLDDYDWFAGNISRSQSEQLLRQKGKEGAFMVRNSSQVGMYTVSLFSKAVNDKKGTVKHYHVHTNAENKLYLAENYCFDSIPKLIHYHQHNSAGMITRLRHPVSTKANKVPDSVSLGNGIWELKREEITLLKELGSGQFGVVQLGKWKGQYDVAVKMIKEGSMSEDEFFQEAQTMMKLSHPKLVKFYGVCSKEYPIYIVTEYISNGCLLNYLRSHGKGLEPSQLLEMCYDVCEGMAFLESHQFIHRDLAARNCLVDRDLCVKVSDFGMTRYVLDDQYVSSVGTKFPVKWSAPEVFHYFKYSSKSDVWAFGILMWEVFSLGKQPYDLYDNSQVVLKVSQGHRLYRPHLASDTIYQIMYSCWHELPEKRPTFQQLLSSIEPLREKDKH
The following applies: at 0.1 µM.

Assay [15] concerns the target T1, Cytoplasmic tyrosine-protein kinase BMX (Homo sapiens). The following applies: at 1 µM.
The target in assay [16] is Protein-tyrosine kinase 6 (Homo sapiens) (UniProt Q13882). The following applies: at 0.1 µM.
The target is the same in assay [17]. As to conditions: at 1 µM.
Assay [18] concerns the target Tyrosine-protein kinase BTK (Homo sapiens) (UniProt Q06187). The following applies: at 0.1 µM.
Assay [19] shares this target. As to conditions: at 1 µM.
Assay [20] has as its target Tyrosine-protein kinase CSK (Homo sapiens) (UniProt P41240). As to conditions: at 0.1 µM.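 Further: value given is the averaged percent inhibition of CSK kinase activity, from the GSK PKIS kinase inhibitor set screening panel.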

These results are taken from ChEMBL document CHEMBL1961873, “Compounds: GSK PKIS; Assays: Nanosyn kinase panel” (2012).

Chain of Tyrosine-protein kinase Blk (Homo sapiens) (P51451 2-505 limits assumed): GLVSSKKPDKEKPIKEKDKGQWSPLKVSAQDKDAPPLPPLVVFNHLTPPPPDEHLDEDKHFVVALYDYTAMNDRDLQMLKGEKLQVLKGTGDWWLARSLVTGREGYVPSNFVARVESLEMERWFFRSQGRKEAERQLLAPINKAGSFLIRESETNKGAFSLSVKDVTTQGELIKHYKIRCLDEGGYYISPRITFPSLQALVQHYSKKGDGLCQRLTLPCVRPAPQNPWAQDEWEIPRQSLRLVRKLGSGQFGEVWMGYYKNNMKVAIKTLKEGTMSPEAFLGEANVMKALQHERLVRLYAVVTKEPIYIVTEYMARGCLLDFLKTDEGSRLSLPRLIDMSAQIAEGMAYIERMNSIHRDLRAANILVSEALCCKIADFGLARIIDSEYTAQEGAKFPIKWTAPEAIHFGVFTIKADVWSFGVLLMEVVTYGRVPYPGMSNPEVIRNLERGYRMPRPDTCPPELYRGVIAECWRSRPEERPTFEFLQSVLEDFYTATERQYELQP
Chain of ALK tyrosine kinase receptor (Homo sapiens) (Q9UM73 19-1620 limits assumed): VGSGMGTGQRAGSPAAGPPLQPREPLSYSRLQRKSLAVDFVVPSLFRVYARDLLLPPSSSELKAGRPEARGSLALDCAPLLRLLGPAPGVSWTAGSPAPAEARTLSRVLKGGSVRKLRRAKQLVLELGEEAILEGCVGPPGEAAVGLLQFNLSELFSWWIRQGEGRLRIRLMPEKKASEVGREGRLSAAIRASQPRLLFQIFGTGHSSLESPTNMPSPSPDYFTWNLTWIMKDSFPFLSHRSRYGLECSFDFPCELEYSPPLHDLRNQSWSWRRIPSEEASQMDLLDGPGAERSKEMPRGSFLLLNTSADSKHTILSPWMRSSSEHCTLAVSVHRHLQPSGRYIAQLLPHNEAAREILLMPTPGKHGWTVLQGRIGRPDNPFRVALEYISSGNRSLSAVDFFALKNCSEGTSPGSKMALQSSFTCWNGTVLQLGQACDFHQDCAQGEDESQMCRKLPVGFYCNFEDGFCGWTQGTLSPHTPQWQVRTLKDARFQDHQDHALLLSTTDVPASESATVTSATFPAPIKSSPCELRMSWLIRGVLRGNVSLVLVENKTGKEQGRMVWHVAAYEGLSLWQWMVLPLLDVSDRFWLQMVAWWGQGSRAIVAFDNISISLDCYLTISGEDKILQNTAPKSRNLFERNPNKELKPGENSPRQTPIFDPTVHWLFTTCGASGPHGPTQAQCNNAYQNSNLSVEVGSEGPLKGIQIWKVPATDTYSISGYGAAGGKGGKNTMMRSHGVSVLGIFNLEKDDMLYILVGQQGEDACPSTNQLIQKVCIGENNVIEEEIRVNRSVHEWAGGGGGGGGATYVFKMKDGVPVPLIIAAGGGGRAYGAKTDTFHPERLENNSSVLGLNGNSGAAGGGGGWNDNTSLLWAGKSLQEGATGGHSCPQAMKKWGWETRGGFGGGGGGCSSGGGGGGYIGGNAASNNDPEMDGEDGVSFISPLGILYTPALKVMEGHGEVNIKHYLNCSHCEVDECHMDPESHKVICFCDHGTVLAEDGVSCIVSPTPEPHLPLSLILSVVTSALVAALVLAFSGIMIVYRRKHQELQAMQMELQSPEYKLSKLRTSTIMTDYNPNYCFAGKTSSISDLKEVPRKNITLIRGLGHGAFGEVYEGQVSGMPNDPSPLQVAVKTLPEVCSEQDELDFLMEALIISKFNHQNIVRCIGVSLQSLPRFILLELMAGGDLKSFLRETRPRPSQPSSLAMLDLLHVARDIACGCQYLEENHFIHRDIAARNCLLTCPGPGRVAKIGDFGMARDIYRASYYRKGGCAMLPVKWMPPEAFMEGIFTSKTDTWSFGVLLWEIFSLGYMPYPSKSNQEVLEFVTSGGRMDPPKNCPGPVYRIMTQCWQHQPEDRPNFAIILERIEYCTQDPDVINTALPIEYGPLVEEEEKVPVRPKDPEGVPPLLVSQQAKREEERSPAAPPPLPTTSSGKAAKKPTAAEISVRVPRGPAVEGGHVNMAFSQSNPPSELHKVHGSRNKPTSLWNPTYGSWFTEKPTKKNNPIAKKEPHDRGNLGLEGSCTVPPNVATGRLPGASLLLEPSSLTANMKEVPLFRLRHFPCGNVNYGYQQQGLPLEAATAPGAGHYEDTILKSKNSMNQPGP
Chain of Tyrosine-protein kinase CSK (Homo sapiens) (P41240 2-450 limits assumed): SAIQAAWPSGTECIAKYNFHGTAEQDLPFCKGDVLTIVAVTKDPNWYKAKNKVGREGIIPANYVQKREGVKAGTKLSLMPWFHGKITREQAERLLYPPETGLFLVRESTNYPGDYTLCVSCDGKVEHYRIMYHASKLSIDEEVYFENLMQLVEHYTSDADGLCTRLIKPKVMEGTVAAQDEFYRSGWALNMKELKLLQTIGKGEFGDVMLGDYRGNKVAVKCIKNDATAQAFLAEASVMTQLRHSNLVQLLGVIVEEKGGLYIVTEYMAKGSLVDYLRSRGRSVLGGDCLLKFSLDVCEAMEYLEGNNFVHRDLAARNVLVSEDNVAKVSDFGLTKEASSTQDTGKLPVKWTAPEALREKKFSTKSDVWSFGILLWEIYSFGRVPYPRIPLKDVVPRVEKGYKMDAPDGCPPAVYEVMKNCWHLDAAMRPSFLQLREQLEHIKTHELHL
Chain of Tyrosine-protein kinase receptor UFO (Homo sapiens) (P30530 whole entry): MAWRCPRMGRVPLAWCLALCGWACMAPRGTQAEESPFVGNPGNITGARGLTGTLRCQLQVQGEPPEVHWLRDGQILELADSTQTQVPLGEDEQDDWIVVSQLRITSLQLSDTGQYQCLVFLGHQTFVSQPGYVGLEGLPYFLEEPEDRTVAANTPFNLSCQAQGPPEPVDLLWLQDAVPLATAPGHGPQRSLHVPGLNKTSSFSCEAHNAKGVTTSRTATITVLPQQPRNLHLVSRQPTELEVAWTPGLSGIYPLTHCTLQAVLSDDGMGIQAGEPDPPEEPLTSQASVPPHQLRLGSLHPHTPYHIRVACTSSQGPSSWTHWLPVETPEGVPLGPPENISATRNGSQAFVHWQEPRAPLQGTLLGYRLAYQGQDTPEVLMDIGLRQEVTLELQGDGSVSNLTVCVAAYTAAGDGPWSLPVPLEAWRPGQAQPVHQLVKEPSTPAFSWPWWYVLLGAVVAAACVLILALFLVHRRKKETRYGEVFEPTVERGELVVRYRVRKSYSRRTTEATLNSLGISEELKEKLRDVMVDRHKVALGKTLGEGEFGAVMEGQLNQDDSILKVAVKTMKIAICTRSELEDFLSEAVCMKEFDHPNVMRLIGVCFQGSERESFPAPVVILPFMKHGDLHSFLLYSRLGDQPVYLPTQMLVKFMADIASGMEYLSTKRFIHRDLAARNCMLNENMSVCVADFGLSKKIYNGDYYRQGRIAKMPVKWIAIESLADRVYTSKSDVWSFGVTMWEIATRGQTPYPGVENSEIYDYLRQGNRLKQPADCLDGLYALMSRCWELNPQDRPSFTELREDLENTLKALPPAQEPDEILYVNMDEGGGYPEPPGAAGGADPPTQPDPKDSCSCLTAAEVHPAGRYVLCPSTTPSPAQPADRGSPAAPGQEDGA
Chain of Tyrosine-protein kinase BTK (Homo sapiens) (Q06187 whole entry): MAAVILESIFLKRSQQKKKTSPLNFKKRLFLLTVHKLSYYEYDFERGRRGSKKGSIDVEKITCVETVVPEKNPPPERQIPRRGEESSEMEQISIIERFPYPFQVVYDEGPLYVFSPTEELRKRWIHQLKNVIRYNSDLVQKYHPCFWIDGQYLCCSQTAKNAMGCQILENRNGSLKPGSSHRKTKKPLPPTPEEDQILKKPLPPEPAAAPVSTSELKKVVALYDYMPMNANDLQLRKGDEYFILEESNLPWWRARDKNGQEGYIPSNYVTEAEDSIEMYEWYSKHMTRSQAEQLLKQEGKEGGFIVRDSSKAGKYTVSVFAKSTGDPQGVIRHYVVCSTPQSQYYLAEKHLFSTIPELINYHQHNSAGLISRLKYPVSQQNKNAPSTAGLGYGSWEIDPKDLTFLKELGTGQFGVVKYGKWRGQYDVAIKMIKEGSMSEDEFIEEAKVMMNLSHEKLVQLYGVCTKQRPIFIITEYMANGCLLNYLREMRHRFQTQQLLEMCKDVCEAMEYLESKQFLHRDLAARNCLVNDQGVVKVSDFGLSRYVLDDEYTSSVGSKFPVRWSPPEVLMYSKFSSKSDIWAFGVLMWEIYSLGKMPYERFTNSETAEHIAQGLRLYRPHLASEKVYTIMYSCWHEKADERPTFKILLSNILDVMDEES
Chain of Protein-tyrosine kinase 6 (Homo sapiens) (Q13882 whole entry, looked up): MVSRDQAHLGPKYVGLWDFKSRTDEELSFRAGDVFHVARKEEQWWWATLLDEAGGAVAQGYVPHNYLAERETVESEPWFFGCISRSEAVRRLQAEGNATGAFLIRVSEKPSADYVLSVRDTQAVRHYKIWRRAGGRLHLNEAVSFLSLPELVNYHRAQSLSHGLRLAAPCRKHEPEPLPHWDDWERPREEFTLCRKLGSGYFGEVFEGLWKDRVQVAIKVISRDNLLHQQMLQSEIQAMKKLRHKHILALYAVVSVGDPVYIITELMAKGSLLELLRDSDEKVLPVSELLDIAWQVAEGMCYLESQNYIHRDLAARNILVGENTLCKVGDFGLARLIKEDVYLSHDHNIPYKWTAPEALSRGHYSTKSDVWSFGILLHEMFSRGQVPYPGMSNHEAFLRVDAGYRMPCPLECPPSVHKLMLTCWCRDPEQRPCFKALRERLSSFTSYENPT

As usually defined, the inhibition is the change of the read-out against control, counted positive when it falls. For the compound `N#Cc1cccc(Nc2ncc(-c3ccccc3)o2)c1`, the inhibition amounted to 10.4% in [1]; 4.28% in [2]; 21.7% in assay [3]; 3.9% in assay [4]; 20.6% in assay [5]; 1.63% in assay [6]. In addition, the inhibition in assay [7] is 2.63%; in assay [8], 4.38%; in [9], 20.3%; in assay [10], -2.1%; in assay [11], -1.77%; in [12], 2.28%. Moreover, the inhibition came to 5.45% in assay [13]; 5.35% in assay [14]; 3.56% in assay [15]; 3.51% in assay [16]; 3.45% in assay [17]; 1.01% in assay [18]. Moreover, the inhibition is -0.7% in assay [19] and 2.15% in assay [20].

For the compound `CS(=O)(=O)CCNCc1ccc(-c2ccc3ncnc(Nc4ccc(OCc5ccccc5)cc4)c3c2)o1`, the inhibition in assay [1] was found to be 4.95%; in assay [2] it was 2.39%; in [3], 4.13%; in assay [4] it was 5.38%; in assay [5], 5.59%; in [6], 2.33%. Besides, the inhibition is 2.76% in assay [7]; 2.73% in assay [8]; 4.87% in [9]; -3.92% in assay [10]; -1.88% in [11]; 3.85% in assay [12]. Moreover, the inhibition in assay [13] is 14.1%; in [14], 3.59%; in assay [15], 8.85%; in [16] it was 2.05%; in [17], 13.7%; in [18] it was 0.51%. The inhibition in [19] amounted to 6.4%; in assay [20] it was 5.85%.

Take `COC(=O)Nc1nc2ccc(Oc3ccc(NC(=O)Nc4cc(C(F)(F)F)ccc4F)cc3)cc2s1`: the inhibition in assay [1] was 92.6%; in assay [2] it was 32.2%; in [3], 75.7%; in [4], 42.7%; in assay [5] it was 79.8%; in assay [6], 0.95%. Besides, the inhibition in assay [7] is 6.26%; in assay [8] it was 51.4%; in assay [9] it was 73.6%; in assay [10] it was 13.7%; in assay [11], 46.6%; in assay [12], 0.64%. Besides, the inhibition in [13] was 3.2%; in [14], 0.05%; in [15], 2.68%; in assay [16], 1.06%; in assay [17], 0.36%; in assay [18], -0.69%. The inhibition in [19] was -0.85%; in [20], 4.36%.

With `Cc1ccc(-c2cc3c(NC(=O)C4CC4)ncnc3o2)cc1`, the inhibition stood at 14% in [1]; 7.48% in assay [2]; 29.1% in assay [3]; 5.87% in [4]; 30.4% in assay [5]; 4.09% in assay [6]. Moreover, the inhibition in assay [7] is 10.7%; in assay [8] it was 3.64%; in [9] it was 2.5%; in [10] it was -6.86%; in [11] it was -1.05%; in assay [12], 3.18%. The inhibition in assay [13] is 12.7%; in [14] it was -1.26%; in [15] it was 7.57%; in [16] it was 4%; in assay [17], 8.16%; in assay [18], 0.73%. The results for the inhibition in assay [19] and in assay [20] were 1.92% and 2.33%, respectively.

In the case of `c1cnn2ncc(-c3ccnc(NCCCN4CCOCC4)n3)c2c1`, the inhibition in assay [1] is 3.23%; in assay [2] it was 4.67%; in assay [3], 1.93%; in assay [4], 2.22%; in assay [5] it was 6.5%; in assay [6], 2.15%. Moreover, the inhibition in assay [7] was 3.78%; in assay [8] it was 2.25%; in assay [9], 1.19%; in assay [10], -7.99%; in [11], -4.37%; in assay [12], 1.7%. In addition, the inhibition in [13] was 2.58%; in assay [14], -0.07%; in assay [15], 2.01%; in [16], 2.34%; in [17], 3.25%; in assay [18], -1.19%. For the same compound, the inhibition in assay [19] is -2.44%; in assay [20] it was 5.75%.

Regarding `CN(C)CCNC(=O)Nc1ccc(N(C)c2ccnc(Nc3ccc(CS(C)(=O)=O)cc3)n2)cc1`, the inhibition in assay [1] amounted to 14.5%; in [2], 7.05%; in assay [3], 14.7%; in [4] it was 5.68%; in assay [5] it was 19.6%; in [6] it was 3.32%. The inhibition is 11.7% in assay [7]; 5.95% in assay [8]; 16.8% in assay [9]; -5.4% in assay [10]; -0.6% in assay [11]; 2.78% in assay [12]. Further, the inhibition in [13] amounted to 9.64%; in assay [14], 3.74%; in assay [15], 10.5%; in assay [16], 4.92%; in [17], 5.13%; in [18], 2.45%. Moreover, the figures for the inhibition in assay [19] and in [20] were 3.65% and 3.68%, respectively.

`CN(c1ccc(NC(=O)NCCN2CCOCC2)cc1)c1ccnc(Nc2ccc(CS(C)(=O)=O)cc2)n1`: the inhibition in assay [1] was 30.3%; in assay [2] it was 6.51%; in assay [3] it was 22.1%; in [4], 4.29%; in [5] it was 21.8%; in assay [6] it was 2.33%. The inhibition in assay [7] is 5.11%; in assay [8], 6.09%; in assay [9], 36%; in assay [10], -1.83%; in assay [11], -4.88%; in assay [12], 2.89%. Moreover, the inhibition in assay [13] was determined as 8.61%; in assay [14], 0.59%; in assay [15] it was 22.6%; in [16] it was 2.66%; in assay [17], 8.9%; in [18] it was 1.05%. Besides, the figures for the inhibition in assay [19] and in assay [20] were 2.3% and 3.59%, respectively.
